# High-throughput results from PubChem BioAssay.
# HT1080NT lethal = kills 2HG-producing HT-1080-NT fibrosarcoma cells; HT-1080-NT fibrosarcoma viability, CellTiter-Glo ATP luminescence, 48 h; Potency, µM (top dose mostly 46.1 µM), actives largely listed as cytotoxic; actives 1.6% (n = 360,000); AID 686970;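 also: NT is the 2HG producing partner of a matched IDH1 knockdown line; nearly all actives have a fitted effect of over 55% in size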
#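 Toxicity toward the 2HG-producing NT line was scored as %Activity, normalised to DMSO and no-cell wells, from CellTiter-Glo luminescence after 48 hours' treatment.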
# TDP1 cell noCPT = qHTS for Inhibitors of human tyrosyl-DNA phosphodiesterase 1 (TDP1): qHTS in cells in absence of CPT | DT40 Tdp1-/- hTDP1 cells, no CPT, ATP luminescence, 48 h | Potency, µM (series often up to 46.2 µM), hits mostly inhibitors | actives 15% (n = 420,000); also: nearly all actives have a fitted effect of over 55% in size
#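 Seeded 400 DT40-hTDP1 cells/well (vehicle DMSO, no 20 nM CPT); pinned compounds; ≥48 hr at 37 °C; CellTiter-Glo luminescence as viability measure.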
# HT1080 IDH1KD tx = kills HT-1080 cells with IDH1 knockdown. Potency, µM (highest dose often 46.1 µM), hits mostly cytotoxic. actives 2% (n = 360,000). AID 686971. HT-1080 IDH1 knockdown viability, ATP luminescence, 48 h
#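 % activity derives from luminescence (CellTiter-Glo), normalised to DMSO and no-cell wells. HT-1080-IDH1KD cells, 750/well, had 48 h compound exposure at 37 °C.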
# DT40 TDP1 CPT = DT40-hTDP1 cell growth loss with CPT; chicken DT40 Tdp1-/-;hTDP1 cells + 20 nM CPT, ATP luminescence, 48 h; Potency, µM (highest dose often 46.2 µM), hits mostly inhibitors; actives 12% (n = 420,000); AID 686979; also: nearly all actives have a fitted effect of over 55% in size
#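 Cell growth measured by CellTiter-Glo luminescence after a minimum 48 h, 37 C compound exposure with 20 nM CPT in Tdp1-knockout DT40 cells stably expressing hTDP1, seeded 400/well; qHTS titration format.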
# IL1B secr inh = blocks inflammasome-driven IL-1 beta release | AID 743279 | THP-1 LPS/ATP IL-1B secretion, AlphaLISA, 16 h; stronger effect = lower value | actives 4.7% (n = 360,000) | activity change, % at 57.5 µM; in the data active = activity change below about -50%; inconclusive = mostly about -30% to -49%
#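 THP-1 cells pretreated 1 hr with compounds (up to 57.5 uM final), then stimulated with LPS (250 ng/mL final) plus ATP (1.25 mM final); secreted IL-1B measured by AlphaLISA after 16 hr, decreased signal indicating inhibition.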
# Numbers stand for hits; - = inactive; ? = inconclusive; . = no result shown. This is a sample that favours compounds with a hit; in the whole collection about 19% have one here. Unless noted, calls follow the shape of the dose curve; as a rule, active = well fitted curve in the direction sought with a large enough effect; inconclusive = small, poorly fitted or top-dose-only effect, or another doubt; inactive = no such curve, though single readings can be large; an effect the other way counts as inactive or inconclusive.
SMILES,HT1080NT lethal,TDP1 cell noCPT,HT1080 IDH1KD tx,DT40 TDP1 CPT,IL1B secr inh
COc1cc(CNc2ccc3[nH]c(=O)[nH]c3c2)ccc1OCc1ccc(C)cc1,-,?,?,?,?
CCOC(=O)c1c(-c2ccc(C)cc2)csc1NC(=O)CCSc1nnc2ccccn12,-,23µM,-,23µM,-
CCCNc1ccc(-c2nc(-c3ccccn3)no2)cc1[N+](=O)[O-],.,-,.,-,.
CCCCNC(=S)NNC(=O)c1csc2ccccc12,?,25.9µM,-,?,-
CCCCn1c(N)c(N(CCOC)C(=O)c2ccc(F)c(S(=O)(=O)N3CCOCC3)c2)c(=O)[nH]c1=O,-,-,-,-,-
Cc1ccc(CNC(=O)C(Cc2ccccc2)NS(=O)(=O)c2ccc(Br)s2)cc1 (stereo unspecified),?,?,-,-,-75
Cc1ccc(N2CCN(S(=O)(=O)N3CCCCC3)CC2)cc1Cl,-,?,-,?,-
Cc1cc(C)cc(-n2c(SCC(=O)NCc3ccc4c(c3)OCO4)nc3ccccc3c2=O)c1,-,18.4µM,-,7.31µM,-
Cc1cc(C)c(S(=O)(=O)N2CCCCC2CCNC(=O)C(=O)NCc2cccnc2)c(C)c1 (stereo unspecified),-,?,-,11.6µM,-
Cc1c(NC(=O)c2cc(S(=O)(=O)N3CCCCC3)ccc2Cl)c(=O)n(-c2ccccc2)n1C,-,-,-,-,-
COc1cc2nc(NC3CCN(Cc4ccccc4)CC3)nc(N3CCCN(C)CC3)c2cc1OC,6.3µM,5µM,2.8µM,5µM,.
COc1ccc(OCC(=O)Nc2ccncc2)cc1,-,-,-,-,-
Cc1ccc(C(=O)NCC(c2ccc(Cl)cc2)N2CCCCC2)cc1 (stereo unspecified),.,13µM,.,11.6µM,.
COC(=O)Cn1c(=NC(=O)c2cc(OC)cc(OC)c2)sc2cc(OC)ccc21,-,?,-,?,-
Cc1ccc(NC(=O)c2ccc3c(c2)OCCO3)cc1S(=O)(=O)Nc1cccc(Cl)c1,-,20.6µM,-,16.4µM,-56.7
COc1cccc(S(=O)(=O)Nc2ccc(C(=O)N3CCCCCC3)cc2)c1,-,?,-,?,-
CCNc1ccc(C(=O)OCC)cc1NC(=O)c1cccc(N(C)C)c1,1.78µM,2.59µM,?,3.26µM,-
CCOCCn1ccc2c(OCC(=O)Nc3ccc(C(N)=O)cc3)cccc2c1=O,.,15µM,.,?,.
CC1(C)Cc2[nH]c3ccccc3c2C(C)(C)N1,-,-,-,-,?
O=C(c1ccco1)N1CCN(C(=O)c2cnn(-c3ccc(F)cc3)c2-n2cccc2)CC1,-,-,-,-,?
Cc1cccc(OCCCn2c(CO)nc3ccccc32)c1,-,-,-,?,-
CNc1ccc(Br)cc(C(=O)/C=C/c2ccc(OC)cc2)c1=O,-,18µM,-,6.5µM,?
CN(N=O)c1ccc(/C=C2\C=Cc3ccccc32)cc1,.,-,.,-,.
Cc1ccc(OCc2nnc(-c3ccccc3)o2)cc1,.,-,.,-,.
O=[N+]([O-])c1cccc(N/N=C/c2cccc3ccccc23)c1,-,?,-,?,-
SMILES,HT1080NT lethal,TDP1 cell noCPT,HT1080 IDH1KD tx,DT40 TDP1 CPT,IL1B secr inh
COC(=O)CSc1cccc2c1C(=O)CC2c1ccccc1 (stereo unspecified),-,-,-,-,-
C=Cn1cc[n+](CC(=O)c2cccs2)c1,-,-,-,-,-
CCOc1ccccc1C(=O)N(Cc1sccc1C)C1CCS(=O)(=O)C1 (stereo unspecified),-,-,-,-,-
CCCCCCCCN1[C@@H](CC(=O)OC)c2cc(C(F)(F)F)ccc2S1(=O)=O,-,?,-,?,-
CC(C)CC(=O)Nc1ccc2nc(SCC(=O)N3CCOCC3)sc2c1,.,?,.,-,.
COc1ccc(C(=O)N/N=C/c2cc(Br)ccc2O)cc1OC,?,3.26µM,?,2.31µM,-
COc1ccc(-c2cc(C(F)(F)F)nc(SCC(=O)N3CCOCC3)n2)cc1OC,-,?,-,-,?
CCSc1nc2sc3c(c2c(=O)n1C1CCCCC1)CCN(C)C3,-,15µM,-,16µM,-
CCc1c(-c2ccc(Br)cc2)ncn1Cc1cccc(-c2ccccc2)c1,?,5.2µM,?,7.3µM,-62
Cc1cc(C(=O)CCl)c(C)n1CCc1ccccc1,13µM,4.6µM,?,3.3µM,-100
CC(C)(C)c1cc2nc(NCCOc3ccccc3)ccn2n1,-,?,-,?,-
Cc1ccc(N2N=C(c3ccc(F)cc3)CC2c2ccco2)cc1 (stereo unspecified),-,?,-,18µM,-
CC(OC(=O)C1=COCCO1)C(=O)Nc1ncc(Cl)cc1Cl (stereo unspecified),-,-,-,?,-
CN1CCc2c(sc(NC(=O)CSc3ccccc3)c2-c2nc3ccccc3s2)C1,.,21µM,.,?,.
CN(C)CCCN(C(=O)c1ccc(Br)s1)c1nc2cc3c(cc2s1)OCCO3,-,?,?,29µM,-93
O=C(Nc1ccc(F)cc1)Nc1ccc2c(c1)OCO2,-,?,-,9.2µM,-
C=CCN1C(=O)C(C)(C)N(C(C)=O)c2ccccc21,-,-,-,-,-
Cc1ccc(C(=O)N/N=C/c2nc3ccccc3n2C)cc1,8.9µM,18µM,10µM,?,-
Cc1ccnc(N2CCCC(C(=O)Nc3ccc(C)c(C)c3)C2)n1 (stereo unspecified),-,?,-,9.2µM,-
N=c1n(CCN2CCCCC2)c2ccccc2n1CC(=O)c1cccs1,?,20.6µM,?,18.4µM,-76.4
Cc1cc(CN2CCCC(N3CCc4ccccc4C3)C2)cc(C)c1O (stereo unspecified),-,?,-,13µM,-
COc1ccccc1-c1noc(CCCC(=O)N2CCOCC2)n1,-,-,-,-,-
COc1ccc(C(=O)NCCc2csc(-c3ccc(Cl)cc3)n2)cc1,.,18µM,.,?,.
CCCc1nnc2c(N(C)S(=O)(=O)c3ccc(C)cc3)nc3ccccc3n12,-,23µM,-,?,-
COc1ccc(CNC(=O)CN(C(=O)c2csnn2)c2cccc(C(C)=O)c2)cc1,-,?,-,-,-
Cc1ccc(-c2ccc(/C=N/N3C(=O)C4C5C=CC(CC5)C4C3=O)o2)c([N+](=O)[O-])c1 (stereo unspecified),-,?,-,18.4µM,-
Cc1cc(C)c(S(=O)(=O)NCCc2csc3nc(-c4ccc(Cl)cc4)nn23)c(C)c1,.,18.4µM,.,?,.
